Measurements published in ChEMBL document CHEMBL3988442, “University of Dundee, Small-Polar-MMV Screening Library” (2021).
About 440 (0.52%) of roughly 85,000 compounds showed an effect of 50% or more. The sample as a whole holds a higher share of strong results than the screen did.

Experiment: In vitro enzyme assay to detect hydrolysis of chlorophenol red-beta-D-[…] directly proportional to the number of Toxoplasma stably expressing beta-galactosidase
Format: functional, organism-based, Toxoplasma gondii
Design: scale not given: in the data most compounds retested in dose-response had high values

| Structure (SMILES) | Percent Effect (50 µM) [%] | Percent Effect (10 µM) [%] |
| --- | --- | --- |
| CCCC(C)C(=O)N1CCOCC1 (stereo not drawn) | -3.427 | – |
| O=C(NCC(F)(F)F)c1ccccc1NCCCO | 5.629 | – |
| COc1cccc(N2CCC(CNCc3cccc(C#N)c3)C2)c1 (stereo not drawn) | – | -3.388 |
| Cc1cc(N2CCOC(CN(C)CC(N)=O)C2)ccn1 (stereo not drawn) | 2.869 | – |
| CCC(=O)NC1CCCN(Cc2noc(C)n2)C1 (stereo not drawn) | 11.52 | – |
| O=C(Nc1ccncc1)N1CCN(CC2CC2)CC1 | 11.51 | – |
| O=C(NC1CCc2ccc(F)cc21)c1c[nH]nn1 (stereo not drawn) | 10.36 | – |
| CN(Cc1cnccn1)C(=O)c1ccc(CSc2nnc[nH]2)o1 | – | -8.183 |
| CO[C@H]1[C@@H]2CC[C@H]1CN(c1nc(C)nc3sccc13)C2 | – | 8.834 |
| CC(C)(NC(=O)c1ccc(-c2ccc(F)cc2)s1)C(N)=O | – | 16.31 |
| CC[C@H](C)[C@H](N)C(=O)NCCc1noc(CO)n1 | 11.28 | – |
| Cc1cccc(C(=O)Nc2cccc(O)c2)n1 | 0.8696 | – |
| Nc1nnc(SCc2cn3ccccc3n2)s1 | -6.062 | – |
| COc1ccc(NCC(=O)N2CCNC(=O)C2)c(C)c1 | 52.04 | – |
| Brc1cc2c(cc1CN1CCCNCC1)OCO2 | -4.823 | – |
| COc1ccc(CC(=O)NCC2CCCNC2)cc1F (stereo not drawn) | 55.41 | – |
| Cc1cc(C(=O)NC(C)c2ccncc2)ncn1 (stereo not drawn) | 8.375 | – |
| CC(C)COCCN1CCN(Cc2ccon2)CC1 | 0.7264 | – |
| CCSc1ccc(C(=O)NCCc2nnc[nH]2)cn1 | 5.402 | – |
| CC(CCc1ccccc1)NC(=O)CNCCCN(C)C.O=C(O)C(=O)O (stereo not drawn) | – | -5.52 |

| Structure (SMILES) | Percent Effect (50 µM) [%] | Percent Effect (10 µM) [%] |
| --- | --- | --- |
| CC(C)CNc1cc(-c2c[nH]nc2C2CCN(C(=O)C3CC3)C2)ccn1 (stereo not drawn) | – | 86.59 |
| CCN(CC)CC(N)=O | -6.066 | – |
| COCCN(CCOC)CC(=O)N(C)C | 56.58 | – |
| CCCc1nc(NCCc2ccccc2)c2c(n1)c(C)nn2CC | – | 68.81 |
| Cc1cc(C)nc(NC(=O)NC2CCC(O)CC2)c1 (stereo not drawn) | 31.49 | – |
| CCC(=O)NC1CCN(C(=O)c2ccco2)CC1 | -8.488 | – |
| Cc1noc(C)c1S(=O)(=O)N(C)Cc1ccoc1 | -13.17 | – |
| Cc1cscc1C(=O)NCCc1cncn1C | -7.221 | – |
| CNc1cccnc1N(C)C | 57.74 | – |
| CCCc1nnc(NCc2cccnc2)o1 | -5.41 | – |
| N#Cc1ccc(C(=O)N2CCCO2)nc1 | -1.519 | – |
| Cc1ocnc1CNC(=O)c1ccc(Br)cn1 | 1.589 | – |
| O=C(NCCC1=CCCCC1)c1cc(-c2ccc(O)cc2)n[nH]1 | – | 74.79 |
| COCCn1ccnc1CN(C)[C@H]1COC[C@@H]1O | -5.172 | – |
| NC(=O)C1CCCN1C(=O)C1CCNCC1 (stereo not drawn) | -2.32 | – |
| O=C(NCCc1ccccn1)Nc1cn[nH]c1 | -7.115 | – |
| CC1CCCCN1C(=O)NCCNC(=O)c1ccn[nH]1 (stereo not drawn) | -2.19 | – |
| Nc1ncccc1C(=O)NCc1cccc(Cl)c1 | – | 10.41 |
| Cn1cc(N2CC3(COCCN(Cc4nccs4)C3)OCC2=O)cn1.O=C(O)C(F)(F)F (stereo not drawn) | – | 3.864 |
| CCn1nc(C)c2nc(C(C)C)nc(NC)c21 | – | 39.93 |

| Structure (SMILES) | Percent Effect (50 µM) [%] | Percent Effect (10 µM) [%] |
| --- | --- | --- |
| CC(=O)NCCNC(=O)c1cc(Cl)c(Cl)n1C | -20.76 | – |
| COc1c(C(=O)N2CCOCC2)cnc2c1c(C)nn2C | – | -14.92 |
| CS(=O)(=O)C1CCCCN(C(=O)CC2CCSCC2)C1 (stereo not drawn) | -13.3 | – |
| O=C(CCCn1cccn1)N[C@H]1C[C@@H]2OCC[C@H]12 | 16.13 | – |
| Cc1ccc(F)cc1NC(=O)C(C)Nc1cnn(C)c1 (stereo not drawn) | 17.75 | – |
| Cc1ccccc1-c1nnn(CC(O)CC(F)(F)F)n1 (stereo not drawn) | -8.034 | – |
| NCC(=O)Nc1cc(C(F)(F)F)c[nH]c1=O | -2.166 | – |
| CNc1cc(-c2cccc(OC)c2OC)nc(N)n1 | 50.78 | – |
| C=C(Br)CN1CCN(CCNC(=O)C2CCC2)CC1 | -27.84 | – |
| O=C(O)C1CCCN1c1nc(-c2ccc(Cl)c(Cl)c2)cc(C(F)(F)F)n1 (stereo not drawn) | – | 13.78 |
| CC(C)(C)OC(=O)NCC1CC(N)C1 (stereo not drawn) | 6.843 | – |
| CC(C)CC1NCCCNC1=O (stereo not drawn) | 0.1576 | – |
| CC(C(=O)Nc1sccc1C(N)=O)N(C)CCOc1ccccc1 (stereo not drawn) | – | 66.89 |
| COCCn1cc(CNC(=O)NCC(F)F)cn1 | -9.663 | – |
| NCCS(=O)(=O)NCc1ccccc1 | -6.39 | – |
| CC1c2ncc(COc3cccnc3)n2CCN1C(=O)Cc1ccco1.O=C(O)C(F)(F)F (stereo not drawn) | – | -0.5977 |
| O=C(c1cc(C2CC2)n[nH]1)N1CCC2(CCCO2)CC1 | 64.63 | – |
| c1nc(CCNc2nc(C3CC3)nc3c2CCNCC3)c[nH]1 | – | 13.19 |
